The text below walks through data of PMC4336329 (PLoS ONE, 2015).

Hit rate of the full screen: of about 310,000 compounds, about 14,000 (4.5%) showed an effect of 50% or more. The effect is printed as a negative number. The full list was thinned out, with strong results kept by preference.
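Note: peak tail current of the secondary pulse compared with the same well before compound.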

In the assay the target is human ether-à-go-go-related gene (hERG) potassium channel (human, UniProt Q12809). The assay is described as follows: primary screen, population patch clamp on CHO cells stably expressing hERG; higher = less effect of the substance.
human ether-à-go-go-related gene (hERG) potassium channel, sequence (Q12809 whole entry, looked up): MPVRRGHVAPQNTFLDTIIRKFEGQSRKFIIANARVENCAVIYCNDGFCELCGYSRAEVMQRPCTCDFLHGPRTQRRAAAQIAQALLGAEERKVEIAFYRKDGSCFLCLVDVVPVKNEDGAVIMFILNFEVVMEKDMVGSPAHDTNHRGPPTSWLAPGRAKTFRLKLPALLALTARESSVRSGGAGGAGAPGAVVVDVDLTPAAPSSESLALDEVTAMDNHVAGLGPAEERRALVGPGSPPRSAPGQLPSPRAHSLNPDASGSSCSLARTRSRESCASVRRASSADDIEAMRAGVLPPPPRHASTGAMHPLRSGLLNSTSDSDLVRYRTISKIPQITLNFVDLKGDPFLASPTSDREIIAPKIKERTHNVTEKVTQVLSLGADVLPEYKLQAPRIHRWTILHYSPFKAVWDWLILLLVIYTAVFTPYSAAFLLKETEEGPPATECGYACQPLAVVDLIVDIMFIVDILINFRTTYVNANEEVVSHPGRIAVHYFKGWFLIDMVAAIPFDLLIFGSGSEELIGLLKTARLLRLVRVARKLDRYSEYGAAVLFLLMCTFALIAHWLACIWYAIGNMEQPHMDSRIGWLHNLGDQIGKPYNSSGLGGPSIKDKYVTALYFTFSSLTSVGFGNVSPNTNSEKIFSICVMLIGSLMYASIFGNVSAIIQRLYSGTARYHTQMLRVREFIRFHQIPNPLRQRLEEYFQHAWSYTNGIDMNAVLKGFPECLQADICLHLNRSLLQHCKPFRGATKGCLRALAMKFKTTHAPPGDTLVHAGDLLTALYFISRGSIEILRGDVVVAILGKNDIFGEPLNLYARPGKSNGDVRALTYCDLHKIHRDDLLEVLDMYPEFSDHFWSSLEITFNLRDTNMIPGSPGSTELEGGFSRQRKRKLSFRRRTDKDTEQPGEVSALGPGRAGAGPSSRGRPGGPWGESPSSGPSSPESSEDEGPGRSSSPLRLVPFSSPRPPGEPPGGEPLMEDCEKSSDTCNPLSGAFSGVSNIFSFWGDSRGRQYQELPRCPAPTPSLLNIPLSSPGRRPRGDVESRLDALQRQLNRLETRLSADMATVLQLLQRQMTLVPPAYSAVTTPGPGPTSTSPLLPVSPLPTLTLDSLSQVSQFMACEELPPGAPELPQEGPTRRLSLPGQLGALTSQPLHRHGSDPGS
Regarding `CN1CCC(=O)N(CCSc2ccc(Br)cc2)CC1`, the “hERG current change (%, negative = inhibition) at 10uM” value was -25.5%.

On to `CSCCC(NC(=O)c1ccccc1Br)C(=O)NNC(=O)c1csc(N2CCOCC2)n1` (stereo not shown), for which the “hERG current change (%, negative = inhibition) at 10uM” value is given as -33.5%.

Take `COC(=O)CSc1nnc(C)c(=O)[nH]1`: the “hERG current change (%, negative = inhibition) at 10uM” value was 2%.

Consider `O=C(CN(Cc1ccc(Br)cc1)S(=O)(=O)c1ccccc1)NCC1CCCO1` (stereo not shown), for which the “hERG current change (%, negative = inhibition) at 10uM” value is -6.72%.

`CSc1ccc(/C=C/C(=O)c2ccc(NC(C)=O)cc2)cc1`: the “hERG current change (%, negative = inhibition) at 10uM” value is 12.6%.

On to `O=C(NC(=S)NC1CCSC1=O)c1cccs1` (stereo not shown), for which the “hERG current change (%, negative = inhibition) at 10uM” value is reported as 15.9%.

With `COc1ccc(C2SCCN2S(=O)(=O)c2ccccc2)cc1` (stereo not shown), the “hERG current change (%, negative = inhibition) at 10uM” value is on record as -4.42%.

In the case of `O=C1CCCN1CC1CCCN(Cc2nc(COc3ccccc3)no2)C1` (stereo not shown), the “hERG current change (%, negative = inhibition) at 10uM” value is recorded as 28.6%.

As for `CCCn1nnnc1NC(=O)COc1ccc(CC)cc1`, the “hERG current change (%, negative = inhibition) at 10uM” value turned out to be -3.02%.

Turning to `Cc1ccnc(Nc2nc3ccccc3s2)n1`, the “hERG current change (%, negative = inhibition) at 10uM” value was -4.71%.

Consider `O=[N+]([O-])c1ccc(N2CCN(Cc3ccncc3)CC2)cc1`, for which the “hERG current change (%, negative = inhibition) at 10uM” value is -64.8%.

As to `CCn1ccc(C(=O)NC2=NCCS2)n1`, the “hERG current change (%, negative = inhibition) at 10uM” value is reported as -3.73%.

For `CCOc1ccc(C(=O)c2cccs2)cc1`, the “hERG current change (%, negative = inhibition) at 10uM” value is -6.82%.

Regarding `CCc1ccc(-c2cc3c(=O)n(CC(=O)NCCN4CCCCC4C)nc(C)n3n2)cc1` (stereo not shown), the “hERG current change (%, negative = inhibition) at 10uM” value is -57.5%.

On to `CCCC(=O)OC(C(=O)Nc1cc(C(F)(F)F)ccc1Cl)c1ccccc1` (stereo not shown), for which the “hERG current change (%, negative = inhibition) at 10uM” value was -9.58%.

With `O=C1C2CCCCN2C(=O)N1CCCCN1CCN(c2ccc([N+](=O)[O-])cc2)CC1` (stereo not shown), the “hERG current change (%, negative = inhibition) at 10uM” value is on record as -75.8%.

`O=C(c1ccc(F)cc1)N1CCC2(CC1)OCCO2`: the “hERG current change (%, negative = inhibition) at 10uM” value is 19%.

`NC(=O)COc1ccc2oc(=O)cc(-c3cc4ccccc4o3)c2c1`: the “hERG current change (%, negative = inhibition) at 10uM” value turned out to be 7.27%.

Consider `CSc1ccc(CN2CCC(Cc3ccccc3)CC2)cc1`, for which the “hERG current change (%, negative = inhibition) at 10uM” value is reported as -65.4%.

For the molecule `O=C(NCCOc1cccc2cccnc12)c1cccs1`, the “hERG current change (%, negative = inhibition) at 10uM” value is on record as -12.8%.

For `CCCSc1nc(-n2ncc(C#N)c2N)c2c3c(sc2n1)CCC(C)C3` (stereo not shown), the “hERG current change (%, negative = inhibition) at 10uM” value was 5.45%.

As to `CNC(=O)c1c(NC(=O)c2ccco2)sc(C)c1C`, the “hERG current change (%, negative = inhibition) at 10uM” value came to 1.42%.

On to `O=C(/C=C/c1ccco1)NC(=S)Nc1ccccn1`, for which the “hERG current change (%, negative = inhibition) at 10uM” value was -3.42%.

For `COc1cccc(CNC(=O)COc2ccc(C(=O)c3ccccc3)cc2)c1`, the “hERG current change (%, negative = inhibition) at 10uM” value came to -11.7%.

For the molecule `Cc1ccc(N2CCCn3c2cc(C)c(C#N)c3=O)cc1Cl`, the “hERG current change (%, negative = inhibition) at 10uM” value was -22.8%.

For the molecule `Cc1ccc(C(C)C)c(OCC(=O)NCC(c2cccs2)N2CCOCC2)c1` (stereo not shown), the “hERG current change (%, negative = inhibition) at 10uM” value is recorded as -48.1%.

In the case of `COc1ccc(C(=O)NCCSCc2ccccc2)cc1OC`, the “hERG current change (%, negative = inhibition) at 10uM” value was -5.31%.

Consider `COc1ccc2nc(NC(=O)[C@@H]3CCCN3C(=O)c3cccs3)sc2c1`, for which the “hERG current change (%, negative = inhibition) at 10uM” value was -56.4%.

In the case of `O=C(CSc1nc(=O)n(CCN2CCOCC2)c2c1CCC2)Nc1ccc(OC(F)(F)F)cc1`, the “hERG current change (%, negative = inhibition) at 10uM” value is -71.8%.

Turning to `CCc1cc(=O)oc2cc(C)cc(OCC(=O)NC3CCN(Cc4ccccc4)CC3)c12`, the “hERG current change (%, negative = inhibition) at 10uM” value was -36%.

Turning to `Cc1cccc(N(CC(=O)N2CCCC2)S(=O)(=O)c2ccccc2)c1`, the “hERG current change (%, negative = inhibition) at 10uM” value amounted to -34.7%.

With `CCCc1[nH]nc2c1C(Cc1ccccc1)C(C#N)=C(N)O2` (stereo not shown), the “hERG current change (%, negative = inhibition) at 10uM” value is listed as 0.432%.

In the case of `CCN1CCCC1CNC(=O)c1cc(N)ccc1OC.O.O=C(O)C(=O)O` (stereo not shown), the “hERG current change (%, negative = inhibition) at 10uM” value is recorded as 13.5%.

For the molecule `CN(Cc1ccccc1)C(=O)Nc1ccccc1`, the “hERG current change (%, negative = inhibition) at 10uM” value is reported as 7.49%.

`CCOc1ccc(C2C(C#N)=C(N)SC(N)=C2C#N)cc1OCC`: the “hERG current change (%, negative = inhibition) at 10uM” value is 13.5%.

For `Cc1ccc(-n2c(=O)[nH]c3cc(C(=O)NC4CCN(Cc5ccccc5)CC4)ccc3c2=O)cc1`, the “hERG current change (%, negative = inhibition) at 10uM” value was 11.2%.

Turning to `O=[N+]([O-])c1cc(CS(=O)(=O)Oc2ccc(Cl)cc2)c(O)c([N+](=O)[O-])c1`, the “hERG current change (%, negative = inhibition) at 10uM” value was 15.1%.

Consider `Cc1ccc(CN(C(=O)Cn2nnc3ccccc32)C(C(=O)NCc2ccco2)c2cccs2)cc1` (stereo not shown), for which the “hERG current change (%, negative = inhibition) at 10uM” value is listed as -23.1%.

Take `Cc1ccc(Cn2c(=N)c(C(=O)NCCN3CCOCC3)cc3c(=O)n4ccccc4nc32)cc1`: the “hERG current change (%, negative = inhibition) at 10uM” value is -63.2%.

`CS(=O)(=O)c1ccc(Cl)c(NC(=O)c2cc(S(=O)(=O)N3CCOCC3)ccc2N2CCCC2)c1`: the “hERG current change (%, negative = inhibition) at 10uM” value is recorded as -81.3%.

Turning to `CCOc1cc2[nH]c(=O)n(CCCC(=O)NCc3ccc(OC)cc3)c(=O)c2cc1OCC`, the “hERG current change (%, negative = inhibition) at 10uM” value is reported as 8.71%.

Take `O=C(NCC1CCN(C(=O)c2ccc([N+](=O)[O-])cc2)CC1)C(=O)Nc1ccccc1`: the “hERG current change (%, negative = inhibition) at 10uM” value stood at -36.8%.

In the case of `Cc1cccc(NC(=O)c2cc(NC(=O)c3ccco3)ccc2Cl)n1`, the “hERG current change (%, negative = inhibition) at 10uM” value was found to be -29.1%.
